Only some compounds are listed: those with a hit (about 4.7% of all), similar ones and a draw of the others.
TRHR agonist = agonists of human TRH receptor | P34981 | TRHR cells, calcium flux fluo-8, FDSS agonist mode | activation, % at 2 µM | 360,000 compounds, 0.18% hits | AID 493084; further: 0% is about no effect
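Read-out: compound-evoked intracellular calcium rise in TRHR cells, fluo-8 dye, kinetic FDSS fluorescence at 1 s/cycle following a 10-cycle baseline. Cells cultured overnight before dye loading (30 min–1.5 h, RT).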
D1 PAM = human D1 dopamine receptor positive modulation; 360,000 compounds, 0.036% hits; HEK293 TREx D1 cells, calcium flux, dopamine EC20 potentiation; potentiation, % at 10 µM; P21728; AID 504651; in the data active means potentiation above about 30%; further: 0% is about no effect
Target sequence (P21728 whole entry, looked up): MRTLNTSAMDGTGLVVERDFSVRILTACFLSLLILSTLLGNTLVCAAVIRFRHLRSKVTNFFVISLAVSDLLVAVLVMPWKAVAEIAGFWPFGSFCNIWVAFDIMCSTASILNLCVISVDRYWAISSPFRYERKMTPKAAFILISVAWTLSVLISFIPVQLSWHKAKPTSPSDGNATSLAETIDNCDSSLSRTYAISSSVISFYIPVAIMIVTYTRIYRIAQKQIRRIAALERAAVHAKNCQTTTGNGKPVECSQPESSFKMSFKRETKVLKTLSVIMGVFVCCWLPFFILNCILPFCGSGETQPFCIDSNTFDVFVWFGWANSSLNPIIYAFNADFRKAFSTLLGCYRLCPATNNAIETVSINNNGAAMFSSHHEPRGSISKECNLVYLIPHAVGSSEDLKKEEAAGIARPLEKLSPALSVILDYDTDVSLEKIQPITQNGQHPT
D1 agonist = agonists of human D1 dopamine receptor. HEK293 T-REx D1 cells, calcium flux, agonist mode. P21728. activation, % at 2 µM. 360,000 compounds, 1% hits; further: 0% is about no effect
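Inducible HEK293 T-REx D1 cells, force-coupled to calcium signalling, were plated at 4000 cells/well with tetracycline and held overnight at 30 C. After no-wash calcium dye loading, compound-evoked calcium rise over 180 s flagged agonists.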
TRHR PAM = allosterically enhances the human TRH receptor | AID 493056 | enhancement, % at 2 µM | TRHR cells, fluo-8 calcium fluorescence, EC20 TRH enhancement | P34981 | 360,000 compounds, 0.66% hits; in the data active means enhancement above about 30%; further: 0% is about no effect
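Enhancer read-out: after compound pinning and an initial kinetic agonist-mode read, an EC20 of TRH (10 nM final) was injected and fluo-8 calcium signal (Ex 480/Em 530) followed at 1 s/cycle for 100 cycles in TRHR-expressing cells.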
D1 antagonist = antagonists of human D1 dopamine receptor; P21728; HEK293 TREx D1 cells, calcium flux, dopamine EC80; active compounds read low; activity change, negative = inhibition, % at 10 µM; 360,000 compounds, 3.2% hits; AID 504652; in the data active means activity change below about -30%; further: on the % scale 0 is the no-effect control and ±100 the full control effect
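Using tetracycline-induced force-coupled D1 Hek293 cells and a calcium dye, signals were followed for 180 s after compound, then for 180 s after EC80 dopamine, to detect inhibitors.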
* marks the source's active call; other numbers are inactive results; / = no result given. Unless noted, no stated cut-off is given here; in the data, active means activation above about 30%; inactive means the rest.

SMILES	TRHR agonist	D1 PAM	D1 agonist	TRHR PAM	D1 antagonist
COc1ccc(C(CC(=O)Nc2cc(OC)c(OC)c(OC)c2)N2Cc3ccccc3C2=O)cc1 (configuration not stated)	-0.4	0.3	-1.6	-1.4	1.5
O=C(NCc1ccc(F)cc1)C1CCN(C(=O)c2ccc(-n3ccc4ccccc43)s2)CC1	0.4	-5.0	2.5	-1.5	-31.4*
COc1ccc(NC(=O)C2(c3ccc(NC(=O)c4ccc(OC)cc4)cc3)CCCC2)cc1	0.3	2.9	1.1	1.4	9.3
O=C(Cc1noc2ccccc12)Nc1ccccn1	-0.2	-5.1	-0.4	-1.0	7.8
CCCOc1ccc(CCc2n[nH]c(=S)n2-c2ccccc2)cc1	-0.9	2.1	6.0	3.9	4.1
Cc1nc2ccc(S(=O)(=O)Nc3cccc(-c4nc5cccnc5s4)c3)cc2s1	0.5	-6.3	2.5	2.9	-0.4
CC1CCN(CCCCOc2ccc(C(=O)c3ccccc3)cc2)CC1	0.9	-8.6	20.6	-0.7	-14.3
Cc1cc(SC(C)C(=O)Nc2c(C)n(C)n(-c3ccccc3)c2=O)nc2ccccc12 (configuration not stated)	-0.8	-2.9	0.3	-3.0	-32.3*
CS(=O)(=O)N1CCC(C(=O)Nc2ccc(Cl)c(Cl)c2)CC1	4.2	-4.8	19.8	-12.2	-59.0*
N#Cc1ccccc1CSc1ccc(-c2nc3ccccc3[nH]2)cn1	0.0	-5.8	15.2	-6.1	-35.2*
Cc1cc(NC2CCCCC2)nc(NCc2ccccc2)n1	4.0	-4.0	54.9*	2.3	3.2
COc1ccc(CCCc2nnc(SCC(=O)Nc3ccccc3F)o2)cc1C	0.6	-1.6	15.3	0.5	-30.0
COc1ccc(C2=NOC(C(=O)NCc3cccnc3)C2)cc1 (configuration not stated)	0.4	-7.0	2.2	-6.5	2.2
O=C(COC(=O)Cc1cccc(F)c1)NCCc1ccccc1	-1.1	-3.9	0.7	-5.4	-67.6*
COc1ccc(C(=O)NC2CC2)cc1OC1CCN(Cc2ccc(Cl)cc2)CC1	1.1	-19.2	5.6	2.9	-57.7*
Cc1ccccc1C(=O)Nc1cccc(-c2ccc(N3CCOCC3)nn2)c1	-0.5	-1.4	4.7	-2.6	-37.0*
CCc1ccc(/C=N/n2c(COc3ccccc3)n[nH]c2=S)cc1	-0.8	-4.3	60.7*	-21.1	-4.8
CC(C)CCN(C(=O)Cc1ccccc1F)c1c(N)n(Cc2ccccc2)c(=O)[nH]c1=O	0.8	-2.8	0.8	1.4	-54.6*
CN1CCN(Cc2ccc(Sc3ccc(Cl)cc3)c([N+](=O)[O-])c2)CC1	-1.9	0.1	78.7*	3.7	-22.3
Cc1c(NS(=O)(=O)c2cccc3nsnc23)c(=O)n(-c2ccccc2)n1C	0.5	-2.8	1.0	-0.6	-89.6*
NC(=O)C1CCN(c2ncnc3c2cnn3-c2cccc(Cl)c2)CC1	0.3	-1.8	0.1	6.6	-18.2
COc1ccc(Cl)cc1S(=O)(=O)N1CCN(C(=O)c2cc(-c3ccc(Br)cc3)n[nH]2)CC1	0.1	-0.7	1.1	9.9	9.1
O=C(c1cc2sccc2n1Cc1ccccc1)N1CCCc2ccccc21	0.4	-0.6	3.7	-5.2	-13.7
O=C(NCc1ccccc1)C1CCCN1C(=O)Nc1ccccc1[N+](=O)[O-] (configuration not stated)	0.5	10.7	0.7	5.9	-30.9*
Cc1cc(/C=C2/C(=N)N3C(=NC2=O)SN=C3S(C)(=O)=O)c(C)n1-c1ccccc1F	-2.2	-9.2	4.1	-0.6	-20.9
SMILES	TRHR agonist	D1 PAM	D1 agonist	TRHR PAM	D1 antagonist
Cc1ccc(SCCC(=O)Nc2ccc(Br)c(C)c2)cc1	-0.5	-10.6	9.7	-0.9	-33.4*
CCOc1ccc(C(=O)N2CCN(c3ccccn3)CC2)cc1OCC	-0.1	3.4	4.9	-8.1	1.9
Cn1c(N)c(C(=O)COC(=O)/C=C/c2cccc(Br)c2)c(=O)n(C)c1=O	0.1	-1.3	4.5	0.7	-32.8*
O=C(Nc1ccc(N2CCN(C(=O)c3ccco3)CC2)cc1)c1ccc([N+](=O)[O-])cc1Cl	0.1	-0.9	12.9	-0.5	-6.5
CCC(=O)N1CCN(c2ccc(NC(=O)COc3ccccc3[N+](=O)[O-])cc2)CC1	0.4	-3.8	31.3*	11.6	-11.1
COc1ccc(CCNC(=O)Cc2c(Cl)cccc2Cl)cc1	-1.6	1.6	2.1	11.2	-35.6*
COc1ccc(C(c2c(O)cc(C)n(Cc3ccco3)c2=O)N2CCCCC2)cc1OC (configuration not stated)	0.4	0.7	0.8	2.2	2.1
CCc1ccc(-c2nc(CN3CCC(C(=O)NCCc4ccc(OC)c(OC)c4)CC3)c(C)o2)cc1	0.5	-6.2	30.2*	-3.2	-24.6
CCOc1ccc(C2C(=O)N(C3CCCCCC3)CC(=O)N2Cc2ccc(C)cc2)cc1OC (configuration not stated)	0.2	4.3	-0.7	-4.3	10.1
COC(=O)c1sc(N/N=C/c2ccc(C(C)C)cc2)nc1C	1.7	/	2.9	5.6	-37.2*
CC(C)c1ccc(C2(C)NC(=O)N(C(C)C(=O)Nc3ccc(N4CCOCC4)cc3)C2=O)cc1 (configuration not stated)	0.6	-2.9	7.3	1.4	-18.6
CCOc1ccc(-c2cc(CCCC(=O)NCCc3ccc(Cl)cc3)no2)cc1	0.2	0.2	10.8	-4.5	-22.8
Cc1ccc(-c2nc(CS(=O)(=O)CC(=O)Nc3ccc(Br)cc3F)c(C)o2)cc1	-0.2	-4.5	3.8	-0.8	-0.4
CCOc1ccccc1NC(=O)CCc1nc(-c2cccc(C)c2)no1	-0.2	1.6	2.7	-0.6	-10.2
CC(C)c1nn2c(=O)cc(COC(=O)c3ccccc3NC(=O)c3cccc(Cl)c3)nc2s1	0.0	0.1	-2.1	4.7	5.2
CCc1ccc(OCC(=O)Nc2ccc(S(=O)(=O)Nc3ccccn3)cc2)cc1	-0.4	-5.5	41.6*	6.8	-17.0
N#C/C(=C\c1ccc([N+](=O)[O-])o1)c1nc2ccccc2[nH]1	16.5	-6.0	40.9*	-4.7	9.8
O=C1C(c2ccc(F)cc2)N(Cc2ccccc2Cl)C(=O)CN1C1CCCCC1 (configuration not stated)	-0.6	-0.7	-2.2	-2.2	-42.4*
CCOc1ccccc1NC(=S)NC(=O)C1CCCCC1	0.2	18.1	2.8	2.6	13.3
O=C(NCCN1CCN(c2ccccc2F)CC1)C1c2ccccc2C(=O)N2CCc3ccccc3C12 (configuration not stated)	0.4	-4.5	0.3	0.7	-44.1*
Cc1nn(C(=O)COc2ccc(Cl)cc2)c(C)c1Sc1ccccc1	-0.5	-4.3	12.3	-4.6	-37.0*
CCOc1ccccc1Nc1sc(C(=O)c2ccccc2)c(N)c1S(=O)(=O)c1ccc(C)cc1	0.4	1.6	15.1	4.0	12.5
Cc1ccc(S(=O)(=O)Nc2ccc3c(c2)nc(CN2CCCC2)n3C)cc1	1.4	-1.8	49.4*	14.2	-14.3
Oc1ccc(Cl)cc1CNCc1ccc(Cl)cc1	0.6	1.0	21.1	-1.2	18.3
Cc1ccc(OCCN2CCCC2)cc1	0.0	-0.9	1.0	33.0*	-0.4

Bioassay records from PubChem BioAssay.
